Experimental findings from PubChem BioAssay AID1460 (National Center for Advancing Translational Sciences (NCATS), 2008) are described below.

About 5,800 (2.1%) of roughly 270,000 compounds were called active. A call without a number means that no potency is given here. Not shown: some 16% with an inconclusive outcome. Calls come from the whole dose curve; as a rule, active = well fitted inhibition curve with a large enough effect; inconclusive = small, poorly fitted or top-dose-only effect; inactive = flat fitted curve, though single readings scatter. This excerpt belongs to a sample that is enriched for actives.
Potency is the fitted concentration of half-maximal effect.

Microtubule-associated protein tau (Homo sapiens), sequence (P10636 561-689 P618L limits assumed): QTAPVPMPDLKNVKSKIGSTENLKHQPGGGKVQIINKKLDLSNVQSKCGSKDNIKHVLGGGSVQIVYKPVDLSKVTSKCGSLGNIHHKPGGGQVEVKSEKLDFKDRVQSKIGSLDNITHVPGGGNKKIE

The assay addresses Microtubule-associated protein tau (Homo sapiens) (UniProt P10636). The experiment in a line: qHTS for Inhibitors of Tau Fibril Formation, Thioflavin T Binding. Note: nearly all actives have a fitted effect of over 55% in size. Particulars: recombinant tau K18 P301L (four-repeat tau fragment), heparin-induced fibrillization, ThT fluorescence; series mostly up to 57.4 µM. The procedure, abridged:
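Tau K18 P301L fragment (15 uM unlabeled plus 0.24 uM Alexa 594-labeled) in 100 mM sodium acetate pH 7 with compound, fibrillization induced by 20 uM heparin for 6 hr at 37 C. Thioflavin T (30 uM) added, fluorescence read after 1 hr (ex 450, em 510 nm).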
For orientation: In qHTS, concentration-response curves come from the screen itself.
For the compound `Cc1ccc2oc3c(c(=O)c2c1)C(c1ccc([N+](=O)[O-])cc1)N(CCCN1CCOCC1)C3=O` (stereo not drawn), the Potency entry was “inactive”.

With `Cc1ccc(C(=O)Nc2nnc(-c3cccs3)s2)cc1C`, the Potency entry is “inactive”. The result for `Cc1ccc(CNC(=O)CCc2c(C)nn(-c3ccc(N4CCCC4)nn3)c2C)cc1` reads “inactive”; that for `O=C(NCc1ccccc1)c1cccc(NC(=O)N2CCSc3ncccc32)c1`, “inactive”; that for `Cc1cccc(COc2ccccc2/C=N/Nc2ccc([N+](=O)[O-])cc2)c1`, 3.16 µM (active). `CCN1CCc2nc(NC(=O)c3cc(F)c(F)cc3Cl)sc2C1`: the Potency result is “inactive”. As for `CCOc1ccc(CNC(=O)c2ccc3nc(CC)c(CC)nc3c2)cc1OC`, the Potency entry was “inactive”. Take `COc1ccc(N2CCN(C(=O)CSc3nc4cc(OC)c(OC)cc4cc3C#N)CC2)cc1`: the Potency result was “inactive”. The result for `O=C(Nc1ccc2nccnc2c1)c1ccco1` reads “inactive”; that for `CC(C)(C)OC(=O)NCCCC1=CC2=CC(=O)C(C)(OC(=O)c3ccco3)C(=O)C2=CO1` (stereo not drawn), “inactive”; that for `CCOC(=O)CC1C(=O)NCCN1c1nc2c(C)cccn2c(=O)c1/C=C1\SC(=S)N(C(C)CC)C1=O` (stereo not drawn), 7.94 µM (active). Take `Cc1ccccc1CN1CCC(CNC(=O)c2cc3ccc4cccnc4c3[nH]2)CC1`: the Potency entry was “inactive”. The result for `O=[N+]([O-])c1cc(Cl)cc(/C=N/NC(=S)Nc2cc(S(=O)(=O)N3CCOCC3)ccc2Cl)c1O` reads 3.16 µM (active). Regarding `Fc1ccccc1Oc1ncnc2c1oc1ccccc12`, the Potency result is “inactive”. As to `CN(Cc1ccccc1)S(=O)(=O)c1ccc(F)c(C(=O)Nc2cccc(Cl)c2Cl)c1`, the Potency result was “inactive”. `O=C(CSc1ccc([N+](=O)[O-])cn1)Nc1ccc(N2CCOCC2)cc1`: the Potency result was “inactive”. Take `CC(Nc1ccc(-c2nc(-c3ccco3)no2)cc1[N+](=O)[O-])c1ccccc1` (stereo not drawn): the Potency result is “inactive”. As to `Cc1ccc(-c2nnc(SCC(=O)NCc3ccccc3)nc2-c2ccc(C)cc2)cc1`, the Potency entry is “inactive”. In the case of `COc1ccc(-c2nnc(SCC(=O)Nc3ccccc3C)o2)cc1OC` it was “inactive”; in that of `CCOc1ccc(/C=N/NC(=O)C(C)Sc2ccccn2)cc1OCC` (stereo not drawn), “inactive”.

Consider `CCOc1ccc(CC(=O)NCCc2csc3nc(-c4ccccc4F)nn23)cc1`, for which the Potency entry was “inactive”. Regarding `COc1ccccc1N1CCN(C(CNC(=O)C(=O)NCc2ccc(C)cc2)c2cccnc2)CC1` (stereo not drawn), the Potency entry is “inactive”. Take `CCOc1ccc(/C(O)=C2\C(=O)C(=O)N(c3ccc(OC)cc3)C2c2ccccc2[N+](=O)[O-])cc1` (stereo not drawn): the Potency is 5.01 µM (active). Consider `Cc1c(Cl)cccc1NC(=O)C(=O)NCCc1csc2nc(-c3ccccc3F)nn12`, for which the Potency entry was “inactive”. As for `CCOC(=O)CNC(=O)c1cc2c(=O)n3cccc(C)c3nc2s1`, the Potency result was “inactive”. For `Cc1c(NC(=O)CCC2CCCCC2)cc(C(=O)N2CCOCC2)cc1[N+](=O)[O-]`, the Potency entry was “inactive”. Turning to `Cc1cc(C)c2sc(NC(=O)c3ccc(S(=O)(=O)N4CCCC4)cc3)nc2c1`, the Potency entry is “inactive”. Take `Cc1ccccc1Nc1c(-c2ccccc2)nc2ncccn12`: the Potency result was “inactive”. For the compound `Cc1c(C(=O)N2CCCC2)oc2c1-c1nn(CC(=O)NCc3ccc(OC(C)C)cc3)cc1CC2`, the Potency result was “inactive”. Turning to `Oc1ccc(/C=N/Nc2nc(-c3ccccc3F)nc3ccccc23)c(O)c1`, the Potency is 4.47 µM (active). Consider `O=[N+]([O-])c1cc([N+](=O)[O-])c2cccnc2c1O`, for which the Potency was 12.6 µM (active). Consider `Cc1ccc(C(=O)N/C(=C\c2ccco2)C(=O)N2CCSCC2)cc1C`, for which the Potency entry is “inactive”. For `COc1cc(C(=O)NCCc2csc3nc(-c4ccccc4C)nn23)cc(OC)c1OC`, the Potency entry is “inactive”. For `COc1cc(CN(C(=O)c2ccccc2Br)c2ccccn2)cc(OC)c1OC`, the Potency result was “inactive”. For the compound `COc1cccc(-n2cc(C(=O)NCc3cccc(Cl)c3)c3ccccc3c2=O)c1`, the Potency result is “inactive”.

In the case of `CC/C(O)=N\S(=O)(=O)c1ccc(N=NN(C)C)cc1`, the Potency entry is “inactive”. In the case of `COc1cc(NC(=O)Cn2c(=O)n(Cc3ccco3)c(=O)c3oc4ccccc4c32)cc(OC)c1`, the Potency result is “inactive”. On to `O=C(Nc1ccc(S(=O)(=O)N2CCC(c3nc4ccccc4s3)CC2)cc1)c1ccccc1F`, for which the Potency entry is “inactive”. On to `CCC1=NN2C(=N)/C(=C/c3cc(C)n(-c4ccccc4)c3C)C(=O)N=C2S1`, for which the Potency result is “inactive”. For `CCc1ccc(S(=O)(=O)c2nnn3c2nc(N2CCN(CC)CC2)c2sccc23)cc1`, the Potency result was “inactive”. With `Fc1ccc(CSc2nc(NCc3ccccc3)c3ccccc3n2)cc1`, the Potency entry was “inactive”. For `COc1ccccc1NC(=O)c1cc(C2CC2)nc2c1c(C)nn2-c1ccc(C)cc1`, the Potency entry is “inactive”. `O=C(COc1ccccc1)OCc1cc(=O)n2nc(-c3cccs3)sc2n1`: the Potency result was “inactive”. As for `COc1ccc2c(c1OC)C(=O)OC2Nc1nc(-c2ccccc2)cs1` (stereo not drawn), the Potency was 17.8 µM (active).

As for `Cn1nnnc1SCCCNCc1cccc(OCc2ccc(Cl)cc2)c1`, the Potency entry is “inactive”. With `Cc1cc(C(=O)N/N=C/c2ccc(N3CCOCC3)cc2)c(C)o1`, the Potency is 3.98 µM (active). Consider `CCOc1ccc(N2CC(C(=O)NCCN3C(=O)S/C(=C\c4cccnc4)C3=O)CC2=O)cc1` (stereo not drawn), for which the Potency is 22.4 µM (active).

Turning to `COc1cc(COCC(O)CN2CCN(Cc3ccc4c(c3)OCO4)CC2)cc(OC)c1OC` (stereo not drawn), the Potency entry is “inactive”. In the case of `N#CC1=C(N)Oc2c(sc3ccccc23)C1c1ccco1` (stereo not drawn) it was 15.8 µM (active).

For the compound `CCC(=O)Nc1ccccc1-c1nc2ccccc2n(CC(=O)Nc2ccc(C)c(C)c2)c1=O`, the Potency result is “inactive”.

`COc1ccc(-c2nc3ccc(C(=O)NCc4ccc(C)cc4)cc3nc2-c2ccc(OC)cc2)cc1`: the Potency result was “inactive”. In the case of `Cc1c(CCNC(=O)c2ccc(C(F)(F)F)cc2)sc2nc(-c3ccc(F)cc3)nn12` it was “inactive”; in that of `Cc1ccc(C(=O)NCCNC(=O)c2ccccc2)cc1`, “inactive”; in that of `Oc1c(C=Nc2cccc3nsnc23)ccc2ccccc12`, 2.24 µM (active). With `Cc1ccc2nc(CNC(=O)c3ccccc3)[nH]c2c1`, the Potency entry is “inactive”.

`O=c1c(NCc2cccs2)nccn1-c1ccccc1`: the Potency entry is “inactive”.

On to `CC(C)OC(=O)c1c(NC(=O)c2ccco2)sc2c1CCCC2`, for which the Potency result was “inactive”. Take `O=[N+]([O-])c1cc(-c2nc(-c3ccccc3)no2)ccc1NCc1ccco1`: the Potency result is “inactive”. `CCCCNC(=O)CSc1nc2cc3c(cc2c(=O)n1CCCCCC(=O)NCc1ccc2c(c1)OCO2)OCO3`: the Potency entry is “inactive”.

In the case of `O=S(=O)(NCCS(=O)(=O)N1CCN(c2ccccc2)CC1)c1ccc(Cl)cc1`, the Potency result was “inactive”. As for `CC1=CC(C)(C)N(C(=O)CSc2nnc(-c3ccccc3)o2)c2ccc(C)cc21`, the Potency result was “inactive”. As for `O=C(COc1ccccc1F)Nc1ccc(C(=O)OCc2cc(=O)n3nc(C4CC4)sc3n2)cc1`, the Potency entry is “inactive”.

Regarding `COc1cc(/C=N/NC(=O)Nc2ccccc2)ccc1OCCOc1ccccc1C`, the Potency result was “inactive”. Consider `Cc1[nH]c2ccccc2c1SCC(=O)Nc1nccs1`, for which the Potency entry is “inactive”.

Take `CCOc1ccc(/C=N/NC(N)=S)cc1`: the Potency entry was “inactive”. Take `CCc1ccc(NS(=O)(=O)c2ccc3[nH]cc(C(=O)NCCc4cccc(C)c4)c(=O)c3c2)cc1`: the Potency result was “inactive”. In the case of `COc1cccc(C(=O)NC(=O)Nc2ccc(-c3cc(C(F)(F)F)nn3-c3ccccc3)cc2)c1` it was “inactive”. For the compound `CC(=O)c1cc(C#N)c(N2CCCCC2)nc1C`, the Potency result is “inactive”. As to `Clc1cccc(-n2ncc3c(NCCc4ccccc4)ncnc32)c1`, the Potency entry was “inactive”. In the case of `Cc1ccc(OC(=O)CSc2nnc(-c3cccs3)o2)cc1`, the Potency entry is “inactive”. In the case of `COc1cccc(-n2ccn(CC(=O)NCc3ccc(C)cc3)c(=O)c2=O)c1` it was “inactive”; in that of `CN(Cc1ccccc1)c1ncnc2onc(-c3ccc(F)cc3)c12`, “inactive”; in that of `Cc1ccc(-c2ccc(/C=N/NC(=O)CN3CCOCC3)o2)cc1[N+](=O)[O-]`, 15.8 µM (active). On to `Cc1cccn2c(=O)c(/C=C3\SC(=S)N(CC(C)C)C3=O)c(NCCCOC(C)C)nc12`, for which the Potency entry is “inactive”. `CCOC(=O)c1cnc2[nH]c3ccccc3n2c1=O`: the Potency result is “inactive”. In the case of `COc1ccccc1CNC(=O)Cn1nc(C)c2nn(-c3ccc(Cl)cc3)c(C)c2c1=O` it was “inactive”; in that of `Cc1ccc(-n2[nH]c(C)c(/C=N/N3C(=O)c4cccc5cccc(c45)C3=O)c2=O)cc1`, 22.4 µM (active). Turning to `COc1ccc(/C=N/N=C2/C(=O)Nc3ccccc32)cc1O`, the Potency is 10 µM (active). Consider `CNC(=O)c1c(NC(NC(=O)c2ccco2)C(=O)c2ccc(Cl)cc2)sc2c1CCCC2` (stereo not drawn), for which the Potency was 25.1 µM (active). The result for `O=C(Nc1ccccc1)/C(=C/c1ccc([N+](=O)[O-])cc1)NC(=O)c1ccccc1` reads “inactive”. Turning to `Cc1ccccc1CCNC(=O)C1CCN(c2nc3ccccc3nc2C(F)(F)F)CC1`, the Potency entry was “inactive”. As to `CC(=O)Nc1ccc(S(=O)(=O)N2CCN(c3ccccc3)CC2)cc1`, the Potency result is “inactive”. In the case of `Cc1ccc(NN=Nc2nc3c([nH]2)c(=O)n(C)c(=O)n3C)cc1`, the Potency was 28.2 µM (active). Regarding `O=[N+]([O-])c1c(NCCO)cc(Sc2nc3ccccc3s2)c2nonc12`, the Potency was 12.6 µM (active). With `CCOC(=O)Nc1ccccc1N1C(=O)c2ccccc2C1=O`, the Potency result was “inactive”. As for `COc1ccc(OC)c(-c2nc(C(N)=O)c3c(n2)n(-c2ccc4c(c2)OCO4)c(=O)n3C)c1`, the Potency result is “inactive”.

Take `COCC(C)NS(=O)(=O)c1ccc(N2CCCCS2(=O)=O)cc1` (stereo not drawn): the Potency entry is “inactive”. In the case of `O=C(CN1CCN(Cc2ccccc2)CC1)NC(c1ccccc1)c1ccccc1`, the Potency result was “inactive”. With `Cc1ccc(C(=O)N2c3ncnn3C3(CCCCC3)[C@@H]3CCCC[C@@H]32)cc1`, the Potency entry is “inactive”. In the case of `O=[N+]([O-])c1cccc(C2=NCCS2)c1`, the Potency result is “inactive”.

For the compound `Cc1cc(/C=N/n2cnnc2)c(C)n1-c1cccc(C(=O)O)c1`, the Potency entry is “inactive”. Regarding `CCOCCCn1c(SCC(=O)Nc2ccc(CC)cc2)nc2ccccc2c1=O`, the Potency result was “inactive”.

As to `COc1ccc(OC)c(Nc2nc(-c3ccc(O)c(O)c3)cs2)c1`, the Potency is 10 µM (active). In the case of `Cc1ccccc1-n1c(C)cc(/C=C2\NC(=O)NC2=O)c1C`, the Potency result was “inactive”. For the compound `CCc1cccc(C)c1NS(=O)(=O)c1ccc(-c2cc(C)no2)s1`, the Potency result was “inactive”.

With `O=[N+]([O-])c1cccc(S(=O)(=O)N2CCCCCC2)c1`, the Potency result was “inactive”. Regarding `COc1ccc(-c2ccc(=O)n(CC(=O)Nc3ccc(Br)cc3F)n2)cc1`, the Potency result is “inactive”. Take `COc1ccccc1CC(=O)Nc1ccc([N+](=O)[O-])cc1OC`: the Potency result is “inactive”. Take `CSc1nc(-c2ccc(F)cc2)nc2c1Cc1c(CO)cnc(C)c1O2`: the Potency entry was “inactive”. On to `S=C(c1ccc(-c2ccccc2)o1)N1CCCCC1`, for which the Potency is 15.8 µM (active). For the compound `CCc1nnc(NC(=O)c2cccc(S(=O)(=O)N(C)c3ccc(OC)cc3)c2)s1`, the Potency entry is “inactive”.

On to `COc1ccccc1N1CCN(c2ccc(=O)n(CC(=O)NCc3ccc(OC(C)C)cc3)n2)CC1`, for which the Potency result was “inactive”.

`O=C(CSc1oc(-c2ccco2)nc1S(=O)(=O)c1ccccc1)c1ccc(Cl)cc1`: the Potency entry is “inactive”.
